Source: PubChem (Sanford-Burnham Center for Chemical Genomics)
A selection: hits, their analogues and other compounds. The true share with any hit is near 2.9%.
A3A deaminase: APOBEC3A ssDNA deaminase inhibitors, primary screen, selectivity assay for APOBEC3G inhibitor project, biochemical, FAM/TAMRA oligo cleavage fluorescence; inhibition, % at 20 µM; recombinant A3A, FAM/TAMRA ssDNA deamination fluorescence; DNA dC->dU-editing enzyme APOBEC-3A (Homo sapiens), P31941; 330,000 tested, 0.41% active;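 active = at least 40% inhibition at 20 µM here, with at most 30% in a related deaminase screen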;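 also: plate controls were A3A with DMSO for no effect and wells lacking A3A enzyme for full effect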
Target sequence (P31941 whole entry, looked up): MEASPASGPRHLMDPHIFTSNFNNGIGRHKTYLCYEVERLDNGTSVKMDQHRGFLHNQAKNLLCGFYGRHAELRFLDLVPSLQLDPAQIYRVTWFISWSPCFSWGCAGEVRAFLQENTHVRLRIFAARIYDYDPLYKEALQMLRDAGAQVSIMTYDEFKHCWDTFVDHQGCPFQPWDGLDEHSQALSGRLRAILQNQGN
H9c2 TAG inh: inhibitors of triacylglycerol accumulation, primary screen, cell-based, uHTS, fluorescence, H9c2. H9c2 cells, Nile Red lipid (TAG) fluorescence; cells loaded with 200 µM oleic acid. inhibition, % at 12.5 µM. 230,000 tested, 0.66% active. AID 651582, 2012;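 active = pattern-corrected inhibition of lipid staining of at least 50% with the nuclear-stain viability signal not falling by more than 50%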;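 also: 0% = DMSO wells and 100% = triacsin C control wells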
PfGluPho inh: PfG6PD enzyme inhibitors, primary screen, biochemical, fluorescence intensity, uHTS. PfGluPho enzyme, NADPH resazurin-diaphorase fluorescence. 350,000 tested, 0.78% active. glucose-6-phosphate dehydrogenase-6-phosphogluconolactonase (Plasmodium falciparum 3D7). inhibition, % at 20 µM;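 active = inhibition reaching at least a set limit at 20 µM in the primary screen, cut at about 59% in these data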;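 also: 0% = DMSO wells with substrate and 100% = DMSO wells lacking glucose-6-phosphate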
A3G deaminase: APOBEC3G DNA deaminase inhibitors, primary screen, biochemical, fluorescence, single-stranded DNA substrate, uHTS; inhibition, % at 20 µM; recombinant A3G, ssDNA deamination FAM/TAMRA fluorescence; 330,000 tested, 0.28% active; AID 493012, 2011; DNA dC->dU-editing enzyme APOBEC-3G (Homo sapiens), Q9HC16;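 active = inhibition of at least 40% at 20 µM, with no more than 30% in the related APOBEC3A deaminase screen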;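 also: plate controls were DMSO wells with A3G for no effect and wells lacking A3G enzyme for full effect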
Cardio protect: cardioprotection against H2O2-induced cell death, primary screen, uHTS, H9c2 cells, ATPLite luminescence. H9c2 cardiomyocytes, H2O2 injury protection, 2 h. protection from H2O2 cell death, % at 20 µM. 360,000 tested, 0.63% active;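 active = compounds giving at least 50% protection of heart cells from peroxide-induced death in the single-dose screen, raw or plate-pattern-corrected value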;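 also: 0% = DMSO wells with peroxide and 100% = DMSO wells without peroxide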
NadD inh: inhibitors of S. aureus NadD, primary screen, biochemical, colorimetric, uHTS; Nicotinate-nucleotide adenylyltransferase NadD (Staphylococcus aureus N315); purified NadD enzyme, colorimetric absorbance read-out; inhibition, % at 20 µM; 360,000 tested, 0.78% active; AID 602399, 2012; in the data active = inhibition above about 26%
* hit, by the source's call.

CCOC1=C2[C@H](c3ccccc3)N(S(=O)(=O)c3ccc(C)cc3)C(C(C)(C)C)[C@H]2C(C#N)(C#N)C(C#N)(C#N)C1 (stereo partly drawn) was read as Cardio protect -13.0 and NadD inh 34.2*.
O=C(N1CCN(c2ccccn2)CC1)N1c2ccccc2Sc2ccccc21 was read as A3A deaminase -2.6, H9c2 TAG inh 57.6*, PfGluPho inh -7.7, A3G deaminase -4.0, Cardio protect -6.9 and NadD inh 6.8.
Screening CCCN(CC(=O)Nc1ccccc1C)C(=O)Cc1c(C)nc2ccccc2c1C returned A3A deaminase 1.1, H9c2 TAG inh 0.5, PfGluPho inh 15.4, A3G deaminase -3.4, Cardio protect 1.1 and NadD inh 0.8.
CC1(C(=O)NS(=O)(=O)c2ccc3c(c2)CCO3)CCN1C(=O)Cc1ccc(-c2ccccc2)cc1 (stereo not drawn) was read as H9c2 TAG inh 9.1, Cardio protect -1.9 and NadD inh 5.0.
For O=C1C(Cc2ccccc2)Nc2ncnc(N3CCc4ccccc4C3)c2N1Cc1ccc(Cl)cc1 (stereo not drawn) the results were A3A deaminase -0.9, H9c2 TAG inh 5.6, PfGluPho inh 23.9, A3G deaminase -4.3, Cardio protect 6.8 and NadD inh 63.0*.
`CN(C)c1ccc(/C=N/NC(=O)CNC(=O)c2ccc3c(c2)OCCO3)cc1` gave A3A deaminase -3.7, H9c2 TAG inh 5.5, PfGluPho inh -12.9, A3G deaminase -5.0, Cardio protect -6.8 and NadD inh -6.5.
O=C1CCCCCCC(=O)[C@H](O)C[C@H](c2ccccc2)O1 was read as NadD inh -4.5.
For CC(C)n1cnc2c(N(C)c3ccccc3)nc(N(CCN(C)C)Cc3ccccc3)nc21 the results were A3A deaminase -7.8, H9c2 TAG inh 51.6*, PfGluPho inh 2.9, A3G deaminase -12.6, Cardio protect -6.2 and NadD inh -5.4.
For COc1cc(/C=N/NC(=O)c2cc(-c3c(C)nn(-c4ccccc4)c3C)n[nH]2)ccc1O the results were A3A deaminase 1.5, PfGluPho inh 23.9, A3G deaminase 0.9, Cardio protect 51.3* and NadD inh 20.2.
Screening COc1ccc2ccccc2c1/C=N/NC(=S)Nc1cc(S(=O)(=O)N2CCOCC2)ccc1N1CCOCC1 returned A3A deaminase -1.2, PfGluPho inh 1.3, A3G deaminase -6.2, Cardio protect -0.2 and NadD inh 19.5.
`CCCCN(C)CCNC(=O)c1ccc(Cn2c(=S)[nH]c3ccc(Br)cc3c2=O)cc1` gave A3A deaminase 7.7, H9c2 TAG inh 11.8, PfGluPho inh -6.0, A3G deaminase -5.5, Cardio protect 5.7 and NadD inh 16.2.
Cc1cc(C)n2nc(C(=O)Nc3ccc(S(=O)(=O)N(C)C)cc3)nc2n1 was read as A3A deaminase -2.7, H9c2 TAG inh 7.0, PfGluPho inh 10.3, A3G deaminase -3.1, Cardio protect 7.7 and NadD inh -5.5.
Screening CN(CC(=O)Nc1cccc(F)c1)C(=O)CCCc1nc2ccccc2c(=O)[nH]1 returned A3A deaminase 2.7, H9c2 TAG inh 1.0, PfGluPho inh 10.3, A3G deaminase 13.0, Cardio protect 60.4* and NadD inh 0.1.
`O=C(CNC(=O)c1ccc2c(c1)OCCO2)N/N=C/c1ccc(O)cc1O` gave A3A deaminase -3.9, PfGluPho inh -17.5, A3G deaminase -7.1, Cardio protect 71.5* and NadD inh 0.2.
`COc1ccc(OC)c(-c2c3cc(O)c(=O)cc-3oc3cc(O)c(O)cc23)c1` gave PfGluPho inh 37.1, Cardio protect 7.1 and NadD inh 39.0*.
`COc1ccc(NS(=O)(=O)c2ccc(N3CCCCC3)c(N)c2)cc1` gave A3A deaminase 2.1, H9c2 TAG inh -25.1, PfGluPho inh 44.1, A3G deaminase -0.5, Cardio protect -23.2 and NadD inh -2.7.
